{"source": "PubChem BioAssay (NCI)", "note": "About 83,000 compounds went through this panel and 20% of them were active in at least one assay; those are over-represented in the sample as a whole.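 Step 1: grow cells in 96-well plates. Step 2: add test compound at a single concentration. Step 3: incubate 48 h. Step 4: record percent growth.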 A number with no mark means an inactive call. Active and inactive are the calls of the source.", "data": [{"tested_on": "EKVX NSCLC", "experiment": "NCI-60 one-dose screen, 48 h (100 = growth as untreated, 0 = no growth, -100 = all killed)", "conditions": "10 µM unless noted", "description": "Growth inhibition of the EKVX human Non-Small Cell Lung tumor cell line is measured as a screen for anti-cancer activity. Cells are grown in 96 well plates and exposed to the test compound for 48 hours. Compounds are tested at a single concentration, which is 10^-5 M for most compounds. The reported endpoint is percent growth (GI% or GIPRCNT), where numbers from 0 - 100% represent growth inhibition, and numbers from -100% - 0 represent cell death. For example, a value of 40 represents 60% growth inhibition. A value of 0 means no net growth occurred over the course of the experiment. A value of -40 indicates 40% of cells at the beginning of the experiment died by the end of the experiment. A value of -100 means all cells are dead at the end of the experiment.\nNCI-60 Human Tumor Cell Lines Screen was performed using the standard one-dose NCI protocol, which is described in more detail at https://dtp.cancer.gov/discovery_development/nci-60/default.htm.\nCompounds with GIPRCNT values below 10 were considered active. Activity score was based on GIPRCNT using the following formula: […]\nScore is 0 for GIPRCNT values of 100 or above, 50 for GIPRCNT values of 0, and 100 for GIPRCNT values of -100.", "values": [{"smiles": "OC(c1ccc(F)c(C(F)(F)F)c1)c1cnccc1NC1CCCCC1", "note": "(stereo not given)", "growth": "69.3%"}, {"smiles": "C=C(C)[C@@H]1CC[C@]2(C(=O)N[C@H](CO)Cc3ccccc3)CC[C@]3(C)[C@H](CC[C@@H]4[C@@]5(C)CCCNC(C)(C)[C@@H]5CC[C@]43C)[C@@H]12", "growth": "-84.1% (active)"}, {"smiles": "O=C(c1nc2ccccc2[nH]1)C1C(c2ccc(Br)cc2)C2CC3CCCC[C@H]3N2[C@@]12C(=O)Nc1cc(Cl)ccc12", "note": "(stereo not given in full)", "growth": "37%"}, {"smiles": "O=C1CC(=O)OC(c2ccc([N+](=O)[O-])cc2)O1", "growth": "47.8%"}, {"smiles": "Cc1c(C(=O)NCCC(=O)NO)sc2ncnc(Nc3ccc(NC(=O)Nc4cccc(C(F)(F)F)c4)cc3)c12", "growth": "90.8%"}, {"smiles": "C=C1C(=O)O[C@H]2[C@H]1CC/C(COC(=O)NCc1c[nH]c3ccc(F)cc13)=C\\CC[C@@]1(C)O[C@@H]21", "growth": "10.6%"}, {"smiles": "Brc1ccc2[nH]cc(-c3cncn3CCc3ccccc3)c2c1", "growth": "36.6%"}, {"smiles": "COC(=O)N[C@H]1CCc2c(Cl)c(OC)c(OC)c(OC)c2-c2ccc(SC)c(=O)cc21", "growth": "47.8%"}, {"smiles": "O=C(/C=C(/C=C/c1csc2ccccc12)OB(F)F)/C=C/c1csc2ccccc12", "growth": "23.7%"}, {"smiles": "CCNc1nc2cc(Nc3ccnc4cc(Cl)ccc34)ccc2o1", "growth": "86%"}, {"smiles": "COc1ccc(C/C(C)=C(/c2ccc(OCCCN(C)C)cc2)c2ccc(OC(C)=O)cc2)cc1", "growth": "80.9%"}, {"smiles": "CNCCOc1nc2c3cnccc3cc(-c3cc(OC)c(OC)c(OC)c3)c2c2ccncc12", "growth": "-45.9% (active)"}, {"smiles": "N#CC1=C(N)Oc2c(cnn2-c2ccc([N+](=O)[O-])cc2[N+](=O)[O-])C1c1ccccc1", "note": "(stereo not given)", "growth": "90.6%"}, {"smiles": "CC1(C)CC[C@]2(C(=O)O)CC[C@]3(C)C(=CC[C@@H]4[C@@]5(C)Cc6c([nH]c7ccccc67)C(C)(C)[C@@H]5CC[C@]43C)[C@@H]2C1", "growth": "34.3%"}, {"smiles": "C=C(C)[C@@H]1CC[C@]2(C(=O)N3CCN(C)CC3)CC[C@]3(C)[C@H](CC[C@@H]4[C@@]5(C)CC[C@H](OCCC#N)C(C)(C)[C@@H]5CC[C@]43C)[C@@H]12", "growth": "101%"}, {"smiles": "C#CCNC(=O)[C@H](Cc1ccccc1)NC(=O)[C@]12CC[C@@H](C(=C)C)[C@@H]1[C@H]1CC[C@@H]3[C@@]4(C)CCC(=O)C(C)(C)[C@@H]4CC[C@@]3(C)[C@]1(C)CC2", "growth": "79%"}, {"smiles": "NC1=NN=C(N)C1=Cc1cc2ccccc2n2nnnc12", "growth": "77%"}, {"smiles": "CC(Sc1nc2ccccc2c(=O)n1CCc1ccc(S(N)(=O)=O)cc1)C(=O)Nc1ccc(Cl)cc1", "note": "(stereo not given)", "growth": "70.3%"}, {"smiles": "O=C(CNCCN1CCOCC1)N1c2cccc3cccc(c23)N(C(=O)CNCCN2CCOCC2)C1c1cn(-c2ccccc2)nc1-c1cccc([N+](=O)[O-])c1", "growth": "84.6%"}, {"smiles": "Cc1ccc(-n2c3c(c(-c4ccccc4)c2-c2ccccc2)C2=NCCN2C=N3)cc1", "growth": "80.8%"}, {"smiles": "O=C(Cn1c[n+](CC(=O)c2ccc([N+](=O)[O-])cc2)c2ccccc21)Nc1cccc2cccnc12", "growth": "73.6%"}, {"smiles": "O=C(NCCNc1nccc(-c2c(-c3cccc(F)c3)nc3sccn23)n1)c1ccc(Cl)cc1", "growth": "63.2%"}, {"smiles": "NC(=NCCCOc1ccc(F)cc1)Nc1ccc(I)cc1", "growth": "76%"}, {"smiles": "CC(C)=CCC[C@](C)(O)[C@H]1CC[C@]2(C)[C@@H]1CC[C@@H]1[C@@]3(C)C/C(=C/c4ccccc4)C(=O)C(C)(C)[C@@H]3CC[C@]12C", "growth": "96.4%"}, {"smiles": "COc1cc(-c2n/c(=C\\c3c(O)[nH]c4ccc(Cl)cc34)cc3c2=Nc2ccccc2-3)ccc1F", "growth": "51.6%"}, {"smiles": "COc1cc(C2C3=C(COC3=O)N(CCO)c3cc4c(cc32)CCC4)cc(OC)c1OC", "note": "(stereo not given)", "growth": "29.6%"}, {"smiles": "O=C(O)c1ccc2c(c1)C(=O)N(Cc1ccccc1)C2=O", "growth": "99.8%"}, {"smiles": "C=C1C(=O)O[C@H]2[C@H]1CC/C(COC(=O)NCc1c[nH]c3ccc(Br)cc13)=C\\CC[C@@]1(C)O[C@@H]21", "growth": "-16.5% (active)"}, {"smiles": "CC(C)(C)c1cc(C=O)cc(C(C)(C)C)c1O", "growth": "126%"}, {"smiles": "CCOC(=O)c1cc(C(=O)c2ccc(OC)c(OC)c2)n2ccc(/C=C/c3cc[n+](CC(=O)c4ccc(OC)c(OC)c4)cc3)cc12", "growth": "99.6%"}, {"smiles": "O=C(/C=C/c1ccc(Cl)cc1)c1ccc(NC(=O)N2CCN(c3cc4c(cc3F)c(=O)c(C(=O)O)cn4C3CC3)CC2)cc1", "growth": "98.4%"}, {"smiles": "COc1ccc(C(=O)C2C(C#N)C(C#N)C3c4ccccc4C=CN23)cc1", "note": "(stereo not given)", "growth": "84.2%"}, {"smiles": "CCCCCN1C=C/C(=C\\C(=O)N(C)c2ccccc2Br)c2ccccc21", "growth": "91.2%"}, {"smiles": "COc1ccccc1/C=C1\\Oc2cc(OCCN3CCCC3)ccc2C1=O", "growth": "85.9%"}, {"smiles": "COc1cc2oc(-c3cccc(C(=O)Nc4ccc(Cl)cc4)c3)cc(=O)c2c(O)c1OC", "growth": "77.2%"}, {"smiles": "O=C(Nc1ccc(-c2ccc3c(c2)NC(=O)/C3=C\\c2ccc[nH]2)cc1)NC1CC1", "growth": "47.5%"}, {"smiles": "O=C(Nc1ccc(NC(=O)c2cc(=O)[nH]c3ccccc23)cc1)Nc1cccc(Cl)c1", "growth": "85.2%"}, {"smiles": "N#Cc1c(NC(=O)NCc2ccccc2)sc2c1CCCC2", "growth": "57.8%"}, {"smiles": "N#Cc1cccc(-c2ccc3c(c2)NC(=O)/C3=C\\c2ccc[nH]2)c1", "growth": "25.2%"}, {"smiles": "Cc1ccc(S(=O)(=O)NNC(=O)/C(=C\\c2ccc(Cl)cc2)c2nc3ccccc3s2)cc1", "growth": "91.1%"}]}]}
